{"source": "PubChem BioAssay AID1159580", "about": "(chemical genetic matrix, 2015)", "assay": "chemical genetic growth profiling, strain panel (AID 1159580);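 further: tested at 20 µM; growth read once vehicle control cultures reached saturation at 30 °C; 1 = growth at the plate median or of vehicle wells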", "conditions": "S. cerevisiae deletion strains, growth OD", "note": "Several values for one entry are separate records, joined by “and”; a condition that tells them apart may be missing. Identical values can stand only once. Hit rate of the full screen: of about 5,500 compounds, about 2,000 (36%) were called active. About 18% were inconclusive and are not listed. No stated cut-off is given here; in the data, active means normalized growth mostly below about 0.91 (no sharp cut-off); inconclusive means no clear call, values can overlap the other calls; inactive means mostly above about 0.92. This is one part of the list."}
{"smiles": "CC(C)=CCCC(C)[C@@H]1CC[C@]2(C)C3=C(CC[C@@]12C)C1(C)CC[C@H](O)C(C)(C)C1CC3", "note": "(stereo partly drawn)", "values": [{"measurement": "normalized growth", "setting": "locus YAL021C, strain ccr4, stronger effect = lower value", "value": "1.04 (inactive)"}, {"measurement": "normalized growth", "setting": "locus YAL026C, strain drs2, stronger effect = lower value", "value": "1.04 (inactive)"}, {"measurement": "normalized growth", "setting": "locus YAL030W, strain snc1, stronger effect = lower value", "value": "1.07 [resistant] (active)"}, {"measurement": "normalized growth", "setting": "locus YBL061C, strain skt5, stronger effect = lower value", "value": "1.08 (inactive)"}, {"measurement": "normalized growth", "setting": "locus YBR009C, strain hhf1, stronger effect = lower value", "value": "1.01 (inactive)"}, {"measurement": "normalized growth", "setting": "locus YBR021W, strain FUR4, stronger effect = lower value", "value": "0.941 (inactive)"}, {"measurement": "normalized growth", "setting": "locus YBR023C, strain chs3, stronger effect = lower value", "value": "1.08 (inactive)"}, {"measurement": "normalized growth", "setting": "locus YBR171W, strain sec66, stronger effect = lower value", "value": "1.06 (inactive)"}, {"measurement": "normalized growth", "setting": "locus YBR229C, strain ROT2, stronger effect = lower value", "value": "1.08 (inactive)"}, {"measurement": "normalized growth", "setting": "locus YBR231C, strain swc5, stronger effect = lower value", "value": "1.09 [resistant] (active)"}, {"measurement": "normalized growth", "setting": "locus YBR279W, strain paf1, stronger effect = lower value", "value": "1.07 [resistant] (active)"}, {"measurement": "normalized growth", "setting": "locus YCL011C, strain gbp2, stronger effect = lower value", "value": "1.07 (inactive)"}, {"measurement": "normalized growth", "setting": "locus YCL016C, strain dcc1, stronger effect = lower value", "value": "1.03 (inactive)"}, {"measurement": "normalized growth", "setting": "locus YCL029C, strain bik1, stronger effect = lower value", "value": "1 (inactive)"}, {"measurement": "normalized growth", "setting": "locus YCL061C, strain MRC1, stronger effect = lower value", "value": "1.06 (inactive)"}, {"measurement": "normalized growth", "setting": "locus YCL069W, strain vba3, stronger effect = lower value", "value": "1.07 (inactive)"}, {"measurement": "normalized growth", "setting": "locus YCR088W, strain abp1, stronger effect = lower value", "value": "1.08 [resistant] (active)"}, {"measurement": "normalized growth", "setting": "locus YDL005C, strain med2, stronger effect = lower value", "value": "1.04 (inactive)"}, {"measurement": "normalized growth", "setting": "locus YDL035C, strain GPR1, stronger effect = lower value", "value": "0.886 (inactive)"}, {"measurement": "normalized growth", "setting": "locus YDL040C, strain nat1, stronger effect = lower value", "value": "1.08 [resistant] (active)"}, {"measurement": "normalized growth", "setting": "locus YDL074C, strain BRE1, stronger effect = lower value", "value": "1.34 [resistant] (active)"}, {"measurement": "normalized growth", "setting": "locus YDL101C, strain DUN1, stronger effect = lower value", "value": "1.02 (inactive)"}, {"measurement": "normalized growth", "setting": "locus YDL185W, strain tfp1, stronger effect = lower value", "value": "1.01 (inactive)"}, {"measurement": "normalized growth", "setting": "locus YDL192W, strain arf1, stronger effect = lower value", "value": "1.02 (inactive)"}, {"measurement": "normalized growth", "setting": "locus YDR001C, strain nth1, stronger effect = lower value", "value": "1.07 (inactive)"}, {"measurement": "normalized growth", "setting": "locus YDR069C, strain doa4, stronger effect = lower value", "value": "1.03 (inactive)"}, {"measurement": "normalized growth", "setting": "locus YDR101C, strain arx1, stronger effect = lower value", "value": "0.967 (inactive)"}, {"measurement": "normalized growth", "setting": "locus YDR137W, strain rgp1, stronger effect = lower value", "value": "0.774 (active)"}, {"measurement": "normalized growth", "setting": "locus YDR159W, strain sac3, stronger effect = lower value", "value": "1.05 (inactive)"}, {"measurement": "normalized growth", "setting": "locus YDR162C, strain NBP2, stronger effect = lower value", "value": "0.913 (inactive)"}, {"measurement": "normalized growth", "setting": "locus YDR195W, strain ref2", "value": "1.13 (inactive)"}, {"measurement": "normalized growth", "setting": "locus YDR297W, strain sur2, stronger effect = lower value", "value": "1.07 (inactive)"}, {"measurement": "normalized growth", "setting": "locus YDR318W, strain mcm21, stronger effect = lower value", "value": "1.01 (inactive)"}, {"measurement": "normalized growth", "setting": "locus YDR334W, strain swr1, stronger effect = lower value", "value": "1.05 (inactive)"}, {"measurement": "normalized growth", "setting": "locus YDR335W, strain msn5, stronger effect = lower value", "value": "1.02 (inactive)"}, {"measurement": "normalized growth", "setting": "locus YDR388W, stronger effect = lower value", "value": "1.03 (inactive)"}, {"measurement": "normalized growth", "setting": "locus YDR392W, strain spt3, stronger effect = lower value", "value": "1.02 (inactive)"}, {"measurement": "normalized growth", "setting": "locus YDR502C, strain sam2, stronger effect = lower value", "value": "0.989 (inactive)"}, {"measurement": "normalized growth", "setting": "locus YEL003W, strain gim4, stronger effect = lower value", "value": "1.02 (inactive)"}, {"measurement": "normalized growth", "setting": "locus YEL037C, strain rad23, stronger effect = lower value", "value": "1.06 (inactive)"}, {"measurement": "normalized growth", "setting": "locus YEL061C, strain CIN8 (second series), stronger effect = lower value", "value": "1.06 (inactive)"}, {"measurement": "normalized growth", "setting": "locus YER015W, strain faa2, stronger effect = lower value", "value": "1.08 [resistant] (active)"}, {"measurement": "normalized growth", "setting": "locus YER016W, strain bim1, stronger effect = lower value", "value": "1.07 (inactive)"}, {"measurement": "normalized growth", "setting": "locus YER110C, stronger effect = lower value", "value": "1.05 (inactive)"}, {"measurement": "normalized growth", "setting": "locus YER111C, strain swi4, stronger effect = lower value", "value": "1.08 (inactive)"}, {"measurement": "normalized growth", "setting": "locus YER155C, strain BEM2 (second series), stronger effect = lower value", "value": "1.09 (inactive)"}, {"measurement": "normalized growth", "setting": "locus YER155C, strain BEM2, stronger effect = lower value", "value": "1.1 [resistant] (active)"}, {"measurement": "normalized growth", "setting": "locus YER167W, strain BCK2, stronger effect = lower value", "value": "1.08 (inactive)"}, {"measurement": "normalized growth", "setting": "locus YFR010W, strain ubp6, stronger effect = lower value", "value": "1 (inactive)"}, {"measurement": "normalized growth", "setting": "locus YGL078C, strain dbp3, stronger effect = lower value", "value": "0.889 (active)"}, {"measurement": "normalized growth", "setting": "locus YGL086W, strain mad1, stronger effect = lower value", "value": "1 (inactive)"}, {"measurement": "normalized growth", "setting": "locus YGL167C, strain pmr1, stronger effect = lower value", "value": "1.08 (inactive)"}, {"measurement": "normalized growth", "setting": "locus YGL173C, strain kem1, stronger effect = lower value", "value": "1.02 (inactive)"}, {"measurement": "normalized growth", "setting": "locus YGL227W, strain vid30, stronger effect = lower value", "value": "1.07 (inactive)"}, {"measurement": "normalized growth", "setting": "locus YGL240W, strain doc1, stronger effect = lower value", "value": "1.02 (inactive)"}, {"measurement": "normalized growth", "setting": "locus YGL248W, strain PDE1, stronger effect = lower value", "value": "1.01 (inactive)"}, {"measurement": "normalized growth", "setting": "locus YGL253W, strain hxk2, stronger effect = lower value", "value": "1.04 (inactive)"}, {"measurement": "normalized growth", "setting": "locus YGR078C, strain PAC10, stronger effect = lower value", "value": "1.13 (inactive)"}, {"measurement": "normalized growth", "setting": "locus YGR135W, strain pre9, stronger effect = lower value", "value": "0.996 (inactive)"}, {"measurement": "normalized growth", "setting": "locus YGR252W, strain gcn5, stronger effect = lower value", "value": "0.985 (inactive)"}, {"measurement": "normalized growth", "setting": "locus YHR013C, strain ard1, stronger effect = lower value", "value": "1.15 (inactive)"}, {"measurement": "normalized growth", "setting": "locus YHR027C, strain rpn1, stronger effect = lower value", "value": "1.06 (inactive)"}, {"measurement": "normalized growth", "setting": "locus YHR030C, strain SLT2, stronger effect = lower value", "value": "1.1 [resistant] (active) and 0.945 (inactive)"}, {"measurement": "normalized growth", "setting": "locus YHR079C, strain IRE1 (second series), stronger effect = lower value", "value": "1.05 (inactive)"}, {"measurement": "normalized growth", "setting": "locus YHR079C, strain IRE1, stronger effect = lower value", "value": "0.877 (inactive)"}, {"measurement": "normalized growth", "setting": "locus YHR094C, strain hxt1, stronger effect = lower value", "value": "1.07 (inactive)"}, {"measurement": "normalized growth", "setting": "locus YHR129C, strain ARP1, stronger effect = lower value", "value": "1.06 (inactive)"}, {"measurement": "normalized growth", "setting": "locus YHR142W, strain chs7, stronger effect = lower value", "value": "1.03 (inactive)"}, {"measurement": "normalized growth", "setting": "locus YHR200W, strain rpn10, stronger effect = lower value", "value": "1.01 (inactive)"}, {"measurement": "normalized growth", "setting": "locus YIL066C, strain RNR3, stronger effect = lower value", "value": "1.03 (inactive)"}, {"measurement": "normalized growth", "setting": "locus YIL073C, strain SPO22, stronger effect = lower value", "value": "1.43 [resistant] (active)"}, {"measurement": "normalized growth", "setting": "locus YIL125W, strain kgd1, stronger effect = lower value", "value": "1.01 (inactive)"}, {"measurement": "normalized growth", "setting": "locus YIR030C, strain dcg1, stronger effect = lower value", "value": "1.06 (inactive)"}, {"measurement": "normalized growth", "setting": "locus YJL092W, strain hpr5, stronger effect = lower value", "value": "1.08 (inactive)"}, {"measurement": "normalized growth", "setting": "locus YJL095W, strain BCK1 (second series), stronger effect = lower value", "value": "1.08 [resistant] (active)"}, {"measurement": "normalized growth", "setting": "locus YJL095W, strain BCK1, stronger effect = lower value", "value": "1.14 (inactive) and 0.943 (inactive)"}, {"measurement": "normalized growth", "setting": "locus YJL115W, strain asf1, stronger effect = lower value", "value": "1.06 (inactive)"}, {"measurement": "normalized growth", "setting": "locus YJL129C, strain trk1, stronger effect = lower value", "value": "1.08 (inactive)"}, {"measurement": "normalized growth", "setting": "locus YJL134W, strain LCB3, stronger effect = lower value", "value": "1.07 [resistant] (active)"}, {"measurement": "normalized growth", "setting": "locus YJL154C, strain vps35, stronger effect = lower value", "value": "1.08 (inactive)"}, {"measurement": "normalized growth", "setting": "locus YJL164C, strain tpk1, stronger effect = lower value", "value": "1.02 (inactive)"}, {"measurement": "normalized growth", "setting": "locus YJL166W, strain qcr8, stronger effect = lower value", "value": "1.03 (inactive)"}, {"measurement": "normalized growth", "setting": "locus YJL168C, strain set2, stronger effect = lower value", "value": "1.1 [resistant] (active)"}]}
